Test results published in the supplement of paper PMC11417369.
± gives the standard deviation of the averaged measurements. Over roughly 25,000 sequences, “ln(normalized median fluorescence intensity)” has its median near 8.9; the highest 2% begin near 10. What follows is part of a selection rich in the highest values, with near analogues and random picks from the rest.

Tested on: PfAP2-LT AP2 domain (GST-tagged)
Assay: gcPBM binding intensity (ln(normalized median fluorescence intensity)); higher = stronger DNA binding
How it was run: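 DNA-binding domains from P. falciparum, fused to GST and produced in E. coli, were put on an Agilent 4 × 180k double-stranded probe array for 1 h in 1× PBS holding 1% milk, 0.2 mg/ml BSA, 0.5% salmon testes DNA and 0.03% Triton X-100. Probes were primer-extended, 36 bp long and drawn from intergenic genomic regions, with negative controls included. After Alexa488 anti-GST antibody detection and a 488 nm scan, binding intensity was set as the highest Masliner-normalised natural-log median intensity across replicate spots of either probe orientation.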

Row | Sequence | gcPBM binding intensity (ln)
1 | AATATAAATAATGTTAAACACACATACCGATATATA [CACACA_site8869] | 9.02 ± 0.45
2 | AACTTACTTGGACATACACACATATATATATATATA [CACACA_site2978] | 9.78 ± 0.3
3 | AGGGAATAATATTAATGTACATATATGAACTTGTTT [XGTACX_site6089] | 8.93 ± 0.43
4 | TACATACATACATACACACACACATATAAATACATA [CACACA_site4626] | 10.1 ± 0.4
5 | TTTCTGATATTTTTATATTTTCTTATATATATATAT [GTGCAC_negctrl_site652] | 8.77 ± 0.52
6 | ATTTAAATAATATGTACACACATTTAAAAAATTATA [CACACA_site2816] | 8.76 ± 0.44
7 | TACAGATATAAACACACACACATATATATATATATA [CACACA_site4846] | 10.05 ± 0.092
8 | TAAAATATAGAAAATTTTATTAAATATAAAAAAATA [CACACA_negctrl_site1441] | 8.28 ± 0.47
9 | GCATCGATCAAACATACACACATGGTTAATAAAAAT [CACACA_site8651] | 9.24 ± 0.47
10 | TTCTTATATTGTACAGTACACACCTTTATAATGTTA [CACACA_site7953] | 9.15 ± 0.49
11 | ATTATTTTATTATAGTGTACTTTTTTAATCAAAGGA [XGTACX_site8921] | 8.44 ± 0.4
12 | TTCCCCCCCAGACACACACACACATACATACCACAT [CACACA_site2305] | 11.1 ± 0.77
13 | GTTACACAAACAAACACACACACACGCACGCACAAA [CACACA_site7191] | 10 ± 0.2
14 | AAAAAAAATATGAAAACACACATATATAAATAAATA [CACACA_site113] | 8.88 ± 0.46
15 | CCTCCCATTTTTACACGTACACATTTAAAATAGACT [XGTACX_site5640] | 8.95 ± 0.21
16 | AGTATACATATATATACACACATATATATATATATA [CACACA_site300] | 9.83 ± 0.34
17 | GGTACATACAGACACACACACAAAAAAAAAAAAATA [CACACA_site6844] | 9.81 ± 0.64
18 | AAAAAAAAAAGACACACACACACATAAATATAAATA [CACACA_site6215] | 10.2 ± 0.42
19 | ACCATATAAATAAACACACACACACCGATATATATA [CACACA_site5310] | 10.09 ± 0.085
20 | ATACACTTTTATATATCAATACATTATGTATTAAGT [CACACA_negctrl_site421] | 8.86 ± 0.35
21 | ATTATAACACCTCCCCCCCTTTTTTTATGAAGACCA [CACACA_negctrl_site1043] | 10.1 ± 0.4

Row | Sequence | gcPBM binding intensity (ln)
22 | AATATAAATAAACACACACACATATATATATATATT [CACACA_site2906] | 9.79 ± 0.21
23 | CAAATGTAGAAAATGTGTACATAAAAAAAAAAAAAA [XGTACX_site8276] | 8.87 ± 0.47
24 | CTTGTCATTTTGCACACACACATGTATAGGTTATTA [CACACA_site7431] | 9.67 ± 0.16
25 | TTTCTAATTTATATCACACACATATATAAATAGTAA [CACACA_site6156] | 8.72 ± 0.42
26 | TATATATATATATATACACACACACCCACCAAAGCG [CACACA_site7904] | 10.02 ± 0.021
27 | TTTAAAAAAAAAAAAAAAAATTCTACATGTAATTTA [CACACA_negctrl_site1205] | 7.96 ± 0.41
28 | TGCATATACGCAAGCACACATATATATATATATATA [CACACA_site1069] | 10.1 ± 0.4
29 | TCTTTTTTTTTTACTAGTACTTAAAAAAAAAATATG [XGTACX_site4395] | 8.28 ± 0.55
30 | ATTTATGAAAGAAATAGTACACACATAAACATTTGT [XGTACX_site5862] | 9.03 ± 0.36
31 | ATTCAAATATTAAAAAGTACAAAAAAAAAACAAAAA [XGTACX_site1174] | 8.63 ± 0.5
32 | TTATATTATATATATGTGCACATTTTTAAACTTGGA | 8.77 ± 0.47
33 | TATGCACGCGAACACACACACACAACTAAAAAATAA [CACACA_site7251] | 9.79 ± 0.37
34 | CATATAATTATTTTCACACATATAACTACATCTATA [CACACA_site5915] | 8.82 ± 0.43
35 | AAAAAATACAAACACACACACACACCCATATATATA [CACACA_site3560] | 10.21 ± 0.057
36 | TTTTGTTGATTTATATCTGTAGGGTTTAATATAACA [XGTACX_negctrl_site174] | 8.51 ± 0.33
37 | AAAAAATTATATAATAATAGAACTATACATTTTATT [GTGCAC_negctrl_site645] | 8.44 ± 0.47
38 | AAAAAAAAAAAAAACACACACACAAAATAAACAAAC [CACACA_site2720] | 9.66 ± 0.44
39 | CACACCCACCAACACACACACACACCCACCCATATA [CACACA_site366] | 10.3 ± 0.12
40 | ACGTTACATACATATACACACACATATATATATATA [CACACA_site8203] | 9.93 ± 0.16
41 | TATACATACCCACCCACACACAAAAAAAAAAAAAAA [CACACA_site4632] | 9.76 ± 0.3
42 | TACATATATAAAAAAACACACACATATATATATATA [CACACA_site8315] | 9.665 ± 0.021

Row | Sequence | gcPBM binding intensity (ln)
43 | ATTTTTTTTGTTTATTCTTATGTGGTTATTAAATTA [CACACA_negctrl_site1000] | 8.72 ± 0.52
44 | TACCAAAAGAAACACACACACAAAATATATAAATAT [CACACA_site1869] | 9.88 ± 0.28
45 | TATAGATACCTATACACACACACACGGACATATATA [CACACA_site7585] | 10 ± 0.25
46 | AGGAACATTTACGCCCCACACACCTACCAACAAAAA [CACACA_site3827] | 9.59 ± 0.23
47 | TACAGATAAAAGTACACACACACACCGATATATATA [CACACA_site4675] | 10.12 ± 0.099
48 | TTTTTTTAAAAAAAGGGTACATATATATATTTTTCT [XGTACX_site1066] | 8.43 ± 0.49
49 | TATACATATATATACACACACACATATATATATATA [CACACA_site1299] | 9.9 ± 0.42
50 | TTATATATGTATTAATGTACATAGTTGAGAAAGGTA [XGTACX_site1511] | 8.78 ± 0.34
51 | AAAAATAAAAATTGCACACTAAAAAATTACGCACGA [CACACA_site3418] | 8.94 ± 0.35
52 | ATATAATAAATATGTTGTACTATAAAAAATAGCCAT [XGTACX_site4710] | 8.78 ± 0.33
53 | CAAAAAATGAAACACACACACACACCCATAAATAAA [CACACA_site1231] | 10.12 ± 0.035
54 | ATTTTCTATTTTATTTGTACGTAATTTAATTTTTTT [XGTACX_site3609] | 8.96 ± 0.53
55 | TTTTTTTTTTAAATGTGTCCTCATTATAATATATGT [XGTACX_site5331] | 8.65 ± 0.47
56 | TACAGACAGAAATGCACACACATATATATATATATA [CACACA_site2283] | 10.2
57 | ATAAAAAAAGGACACACACACATATATTTATTTATA [CACACA_site7438] | 9.71 ± 0.19
58 | AACTGCAAAAAAAGACGTACAAATTATTAATTGCAA [XGTACX_site8929] | 8.88 ± 0.54
59 | CAAAAATAACGAGTCAAACACACATATATATATATA [CACACA_site2038] | 9.86 ± 0.3
60 | AAAAAAAACGCACATACACACACACCCATATATATA [CACACA_site9118] | 10.13 ± 0.028
61 | ATTTTTTTTTTTACAGTGGAACCATATTTGCTCATT [CACACA_negctrl_site940] | 8.82 ± 0.51
